# Screening data as filed in PubChem.
# Tau ThT inhib: inhibitors of human tau fibril formation, thioflavin T binding. 2.1% of 270,000 active. recombinant tau K18 P301L, heparin-induced fibrillization, ThT fluorescence. P10636. Potency, µM (highest dose often 57.4 µM), without a hit: at the top dose activity, negative = inhibition, hits mostly inhibitors; also: % is scaled to controls: 0 for no effect and ±100 for the full control effect; nearly all actives have a fitted effect of over 55% in size
# Target sequence (P10636 561-689 P618L limits assumed): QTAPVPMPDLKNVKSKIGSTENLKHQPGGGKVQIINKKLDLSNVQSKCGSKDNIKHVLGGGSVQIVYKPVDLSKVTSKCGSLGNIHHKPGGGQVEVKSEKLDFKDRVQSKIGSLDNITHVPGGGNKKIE
#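 Using a mix of unlabeled (15 uM) and Alexa 594-labeled (0.24 uM) tau K18 P301L, heparin-triggered fibrillization over 6 hr at 37 C was scored by ThT fluorescence.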
# HTT cytoprotect: protects HTT-Q103 PC12 cells, measured by ATP; Potency, µM (titrated, usually from 56.4 µM), inactives show cytoprotection (ATP increase), actives largely listed as activators; PC12 HTT-Q103 induced, cytoprotection, ATP luminescence, 40 h; 0.14% of 230,000 active; also: % of control where 0% means no effect; nearly all actives have a fitted effect of over 45% in size
#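 Cells were plated at 1500 per well in phenol red-free DMEM with 5% equine and 5% calf serum. Tebufenozide (100 nM final) and compounds were added, then ATPlite reagent, and luminescence was read.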
# Tau FP inhib: blocks human tau fibril formation measured by polarization; P10636; 0.39% of 280,000 active; K18 P301L tau heparin fibrillization, Alexa594 FP, 6 h; AID 1468; Potency, µM (top dose mostly 57.7 µM), inactives show top-dose activity, negative = inhibition, usual class: inhibitors; also: % is scaled to controls: 0 for no effect and ±100 for the full control effect; nearly all actives have a fitted effect of over 55% in size
#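 Human tau K18 […] P301L fragment, 15 uM unlabeled plus 0.24 uM Alexa 594-labeled tau (final), with compound and 20 uM heparin in 100 mM sodium acetate pH 7; 6 hr at 37 C, then Alexa 594 FP read.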
# Tau fluor counter: counter-screen for tau fibril formation inhibitors. 0.93% of 280,000 active. Potency, µM (top dose mostly 57.7 µM), for inactives: at the highest dose activity change, negative = decrease. AID 1463. tau K18 P301L (four-repeat tau fragment) Alexa594 fluorescence, heparin fibrillization; also: % is scaled to controls: 0 for no effect and ±100 for the full control effect; nearly all actives have a fitted effect of over 55% in size
#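 Human K18 P301L tau (15 uM unlabeled plus 0.24 uM Alexa 594-labeled, final) in 100 mM sodium acetate pH 7 was mixed with compound and 20 uM heparin and incubated 6 hr at 37 C.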
# HttQ103 aggreg: inhibitors of mutant huntingtin aggregate formation in PC12 cells. PC12 HttQ103-GFP aggregates, Acumen cytometry, 40 h. Potency, µM (highest dose often 46.1 µM), without a hit: at the top dose activity change, negative = inhibition, hits mostly inhibitors. 1.1% of 220,000 active; also: % is scaled to controls: 0 for no effect and ±100 for the full control effect; nearly all actives have a fitted effect of over 60% in size
#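 Compounds (qHTS titration) were added to PC12 cells expressing an ecdysone-driven HTT exon 1 Q103–GFP fusion after induction with 100 nM tebufenozide. Aggregate formation was measured as GFP objects in cell lysates.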
# * marks the source's active call; other numbers are inactive results; ? = inconclusive; . = not tested or not shown; [ ] = remark or other dose. Compounds with a hit are over-represented: about 3.7% of the library has one in this group of screens. Calls follow the shape of the dose curve; as a rule, active = well fitted curve in the direction sought with a large enough effect; inconclusive = small, poorly fitted or top-dose-only effect, or another doubt; inactive = no such curve, though single readings can be large; an effect the other way counts as inactive or inconclusive. Potency is read from the fitted curve at half-maximal effect.
SMILES,Tau ThT inhib,HTT cytoprotect,Tau FP inhib,Tau fluor counter,HttQ103 aggreg
COc1cc(/C=C2\SC(=O)N(c3ccc(Cl)cc3)C2=O)cc([N+](=O)[O-])c1O,18µM*,.,3%,?,.
Cc1cc(C)cc(NC(=O)C(=O)NCC(c2cccnc2)N2CCc3ccccc3C2)c1 (stereo not given),-7%,.,-2%,-3%,.
CC(=O)Nc1nonc1-c1nnc(SCc2cccc(Br)c2)n1C,3%,.,-10%,-9%,.
CC(C)(C)c1ccc(C2Sc3ccccc3NC3=C2C(=O)c2ccccc23)cc1 (stereo not given),-11%,.,?,5.6µM*[quencher],.
COCCc1nn2c(=O)cc(COC(=O)C(c3ccccc3)c3ccccc3)nc2s1,-13%,.,3%,5%,.
O=[N+]([O-])c1ccc(O)c(/C=N/Nc2nc3ccccc3[nH]2)c1,8.9µM*,-85%[10 µM],5%,?,?
COc1ccc(Nc2nc3ccccc3nc2NS(=O)(=O)c2cccs2)cc1,14µM*,-39%,15%,?,22µM*
CCOC(=O)c1sc(NC(=O)Nc2ccc(Cl)cc2)cc1C,-15%,-6%[10 µM],?,3.2µM*[quencher],22µM*
COCc1cc(C)nc2c1C(=O)NC(c1ccc(F)cc1)N2Cc1ccccc1 (stereo not given),-3%,.,-13%,-3%,.
O=C(O)C(NS(=O)(=O)c1cccc2cccnc12)c1ccccc1 (stereo not given),.,-2%,.,.,.
O=C(O)/C(=C\c1ccccc1)Cc1ccccc1,.,-18%[10 µM],.,.,.
CCCn1c(-c2nonc2N)nc2ccccc21,-11%,3%[10 µM],4%,-14%,13µM*
CCOc1cc(C(c2c(C)[nH][nH]c2=O)c2c(C)[nH][nH]c2=O)ccc1OCc1ccc([N+](=O)[O-])cc1,11µM*,6%,-5%,?,13%
CCOC(=O)c1cccc2c1-c1ccccc1/C2=N/O,-23%,19%,?,?,-5%
O=C1C(O)=C(O)C(=O)C(O)=C1O,13µM*,?,?,-22%,17%
C=C1CC[C@@H]2[C@](C)(CC[C@@H](O)[C@]2(C)CO)[C@@H]1C/C=C1/C(=O)OC[C@H]1O,.,40µM*,.,.,.
CC1=C(C(=O)Nc2cccnc2)C(c2cccc(F)c2)n2nc(SCc3ccccc3)nc2N1 (stereo not given),-8%,.,-11%,-13%,.
Cc1ccc(CNS(=O)(=O)c2cc(C(=O)Nc3ccc(C(C)C)cc3)ccc2F)cc1,-4%,.,?,?,.
Cc1ccccc1-c1cncnc1NCc1cccs1,.,1%,.,.,.
CCOC(=O)C1CSc2[nH]c(=O)sc2C1c1ccccc1 (stereo not given),-19%,-19%,7%,-19%,18%
O=C(N/N=C/c1ccc(OCc2ccccc2)cc1)c1cccs1,-5%,-87%[10 µM],?,-30%,?
CCOc1ccc(N2C(=O)CNC2=S)cc1,-15%,?,-1%,-13%,24%
Cn1c(-c2c(N)n(CCCc3ccccc3)c3nc4ccccc4nc23)nc2ccccc21,4%,-11%,4%,3%,6%
Cc1[nH]nc(-c2ccc(O)cc2O)c1Oc1ccccc1,-22%,-23%,18%,14µM*[quencher],?
CC1=Nc2ccccc2/C1=C\c1nc(-c2ccc(C(F)(F)F)cc2)oc1O,13µM*,-5%,3%,11µM*[quencher],-2%
SMILES,Tau ThT inhib,HTT cytoprotect,Tau FP inhib,Tau fluor counter,HttQ103 aggreg
COc1cccc(/C=N/Nc2nccnc2Cl)c1O,?,-86%[10 µM],4%,-5%,1.3µM*
COc1ccc(OC)c(Nc2nc(-c3ccccc3O)nc3ccccc23)c1,6%,-40%,-14%,?,13%
COC(=O)[C@@]1(Cc2ccc(F)cc2)[C@@H]2C(=CC(=O)[C@H]2CC(=O)C(=O)N(C)C)CN1C(=O)c1ccccc1,?,4µM*,3%,-4%,.
O=[N+]([O-])c1cc(Cl)ccc1N1CCCC1,-17%,3%[10 µM],-9%,-12%,0%[9.22 µM]
COC(=O)c1ccccc1NC(=O)C1CCCN(C(=O)c2cnn(-c3ccc(F)cc3)c2-n2cccc2)C1 (stereo not given),-11%,.,0%,-5%,.
Cn1cc(C2=C(c3cn(CCCSC(=N)N)c4ccccc34)C(=O)NC2=O)c2ccccc21,3.2µM*,-103%,?,13µM*[quencher],.
Cc1ccc(Cl)cc1-n1ncc2c(N3CCN(Cc4ccccc4)CC3)ncnc21,-12%,.,?,-14%,.
COCCn1c(CN2CCN(c3cccc(Cl)c3)CC2)nc2c1c(=O)n(C)c(=O)n2C,-2%,-35%,5%,-5%,20µM*
Cc1nc2ccccc2c2c(N)c3ccccc3n12,10µM*,-21%,?,-23%,-23%
COc1ccc2[nH]cc(CCNC(=O)c3cnn(-c4ccc(C)cc4)c3C3CCN(C(=O)OC(C)(C)C)CC3)c2c1,-16%,.,12%,?,.
Cc1cc(N2CCCC2)ccc1/C=N/n1cnnc1,7.1µM*,-13%[10 µM],-5%,-29%,4%[9.22 µM]
COc1ccc2c(c1)CCc1c(C(=O)Nc3c(C)nn(Cc4ccc(C)cc4)c3C)noc1-2,-10%,.,7%,-4%,.
Cc1ccc(F)c(C2C3C=CCC(c4cccc(-c5ccc(N(C)C)cc5)c4)C3C(=O)N2Cc2ccccc2)c1 (stereo not given),-5%,-38%[10 µM],3%,-12%,3.2µM*
COCCNC(=O)Cn1cc(/C=N/NC(=O)c2ccc(Oc3ccc(O)cc3)cc2)c2ccccc21,?,14%[10 µM],16%,18µM*[quencher],?
Nc1ccc(Nc2nc(-c3cc4ccccc4oc3=O)cs2)cc1,?,-10%[10 µM],13%,8.9µM*[quencher],27%[9.22 µM]
COc1ccc(C(=O)N/N=C/c2sc3ccccc3c2O)cc1,1.8µM*,-80%[10 µM],0%,?,11µM*
Fc1ccc(-n2ncc3c(Nc4ccc5c(c4)OCCO5)ncnc32)cc1,?,.,9%,11µM*[quencher],.
CS(=O)(=O)N(CCC#N)Cc1ccc(/C=C2\C(=O)Nc3ccccc32)o1,?,-39%,-9%,-11%,11µM*
Cn1cccc1C(=O)Nc1nc(-c2ccccn2)cs1,6%,-5%,3%,5%,13µM*
COc1ccccc1N1CCN(C(=O)c2ccc(Nc3nc4ccccc4n4nnnc34)cc2)CC1,-16%,.,1%,?,.
O=C(NC1C/C(=N/O)c2cc3c(cc21)OCO3)C(F)(F)F (stereo not given),-4%,4µM*,-12%,-4%,?
COCCNc1nc(C)nc2c1nc(-c1ccccc1)n2CCN(C)C,0%,13%,7%,-2%,.
O=C(NCc1ccco1)c1c[nH]c2ccc(S(=O)(=O)Nc3ccc(F)cc3F)cc2c1=O,-7%,.,?,?,.
CCC(=O)Nc1ccc(-c2csc(C)n2)cc1,-13%,.,7%,-8%,-6%
Cn1c(=O)c2[nH]c(CCC(=O)O)nc2n(C)c1=O,.,-14%[10 µM],.,.,.
Cc1ccc2c(c1)c1ccc3c(c1n2C)C(=O)C=CC3=O,.,-11%[10 µM],?,0.89µM*[quencher],?
